Data on 9 compounds can be found in PubChem BioAssay (NCI).

About 83,000 compounds went through this panel and 20% of them were active in at least one assay; those are over-represented in the sample as a whole.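 Assay: single dose, 48 h. Readout: percent growth (0 = no net growth; negative = cell death). Active: <10.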 A number with no mark means an inactive call. Activity calls are given as the source filed them.

Assay in all cases: NCI-60 one-dose screen, 48 h (100 = growth as untreated, 0 = no growth, -100 = all killed)
Holding throughout (details): 10 µM unless noted

Assay [1] relates to SR leukemia.
Assay [2] concerns RPMI-8226 leukemia.
Assay [3] has as its system OVCAR-8 ovarian.
The test system of assay [4] is OVCAR-5 ovarian.
Assay [5] relates to OVCAR-4 ovarian.
For assay [6], the system named is SK-OV-3 ovarian.
Assay [7] concerns IGROV1 ovarian.
In assay [8] the test system is OVCAR-3 ovarian.
For assay [9], the system named is NCI/ADR-RES ovarian.

Regarding `CNC(=O)c1nn(C)c2c1C(C)(C)Cc1cnc(Nc3ccc(N4CCN(C)CC4)cc3)nc1-2`, the growth was -1.85% (active) in assay [1]; 0.421% (active) in assay [2]; 8.9% (active) in [3]; 9.13% (active) in assay [4]; 12.9% in assay [5]; -16.9% (active) in assay [6]. In addition, the growth in assay [7] was 2.47% (active); in [8], 20.7%; in assay [9], 9.88% (active).

With `CC(C)CC(=O)Nc1n[nH]c2c1CN(C(=O)C1CCN(C)CC1)C2(C)C`, the growth in assay [1] is 2.42% (active); in assay [2] it was 3.37% (active); in [3] it was 15.4%; in assay [4], 8.63% (active); in assay [5] it was 33.5%; in [6], -1.71% (active). In addition, the growth in assay [7] is 15.4%; in assay [8] it was 18.3%; in assay [9] it was 96.1%.

Regarding `CN1CC[C@@H](c2c(O)cc(O)c3c(=O)cc(-c4ccccc4Cl)oc23)[C@@H]1CO`, the growth in [1] was 1.89% (active); in assay [2] it was 3.13% (active); in assay [3], 6.68% (active); in [4], 7.25% (active); in assay [5], -2.68% (active); in assay [6], 5.82% (active). In addition, the growth in assay [7] is 6.42% (active); in assay [8], 14%; in [9] it was -3.1% (active).

In the case of `CN1CCC(CNc2ccc3ncc(-c4cccc(OC(F)(F)F)c4)n3n2)CC1`, the growth in assay [1] was -19.4% (active); in [2], -45.3% (active); in assay [3], 0.791% (active); in [4] it was -32.8% (active); in assay [5], -1.72% (active); in assay [6], -1.52% (active). The figures for the growth in assay [7], in assay [8] and in assay [9] were -60.4% (active), -26.6% (active) and -4.75% (active), respectively.

Regarding `CCCNC(=O)c1cn2ncnc(Nc3cc(C(=O)NC4CC4)ccc3C)c2c1C`, the growth in [1] was 73.6%; in assay [2], 75.9%; in assay [3], 77.8%; in assay [4], 17.6%; in assay [5], 92.1%; in assay [6], 70.5%. For the same compound, the values for the growth in [7], in assay [8] and in [9] were 42.4%, 103% and 66.9%, respectively.

As to `O=C1C=CC2(NN=C(c3ccccc3)N2c2cccc(Cl)c2)c2cccc(O)c21` (stereo unspecified), the growth in [1] is 49.9%; in [2], 57.4%; in assay [3], 63.1%; in assay [4] it was 52.8%; in assay [5], 59.3%; in assay [6] it was 92.5%. The growth was 70.4% in [7], 36.6% in [8] and 56% in [9].

On to `O=C(NOC[C@H](O)CO)c1ccc(F)c(F)c1Nc1ccc(I)cc1F`, for which the growth in assay [1] was 45.7%; in assay [2], 59.7%; in assay [3] it was 43.5%; in assay [4] it was 9.99% (active); in assay [5], 62%; in assay [6] it was 46.3%. Further, the growth in assay [7] was 14.1%; in assay [8] it was 95.1%; in assay [9], 59.2%.

On to `C#Cc1cccc(Nc2ncnc3cc4c(cc23)OCCOCCOCCO4)c1`, for which the growth was 53.5% in [1]; 70% in [2]; 53.9% in assay [3]; 60.4% in assay [4]; 63.2% in [5]; -17% (active) in assay [6]. Moreover, the growth in assay [7] was 15.2%; in assay [8], 40.9%; in assay [9], 58.5%.

As for `C[C@@H](Oc1cc(-n2cnc3ccc(CN4CCN(C)CC4)cc32)sc1C(N)=O)c1ccccc1C(F)(F)F`, the growth was -19.6% (active) in [1]; 34.2% in [2]; 5.18% (active) in assay [3]; 19.9% in assay [4]; 33.8% in assay [5]; -2.74% (active) in assay [6]. Also, the growth is 16.8% in assay [7], 38% in assay [8] and 18.5% in [9].
